High-throughput results deposited in PubChem by National Center for Advancing Translational Sciences (NCATS).
The list is not random: actives were taken first. Their share in the collection is about 21%.
DT40 TDP1 CPT: qHTS for Inhibitors of human tyrosyl-DNA phosphodiesterase 1 (TDP1): qHTS in cells in presence of CPT; chicken DT40 Tdp1-/-;hTDP1 cells + 20 nM CPT, ATP luminescence, 48 h; 420,000 compounds, 12% hits; Potency, µM (top dose mostly 46.2 µM), without a hit: at the highest dose activity change, negative = growth inhibition, hits mostly inhibitors; also: potency is read from the fitted curve at half-maximal effect; nearly all actives have a fitted effect of over 55% in size
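Chicken DT40 Tdp1-/- cells complemented with human TDP1, 400 cells/well, exposed to compounds plus 20 nM camptothecin for at least 48 h at 37 C; viability read as ATP content by CellTiter-Glo luminescence.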
Gal4-VP16 FLuc: VP16 counterscreen qHTS for inhibitors of ROR gamma transcriptional activity | Potency, µM (titrated, usually from 53.6 µM), for the others: at the highest dose activity, negative = inhibition, usual class: inhibitors | Drosophila S2 Gal4-VP16 UAS-luciferase, luminescence, 20 h | AID 2546, 2010 | 310,000 compounds, 3.5% hits;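 also: Gal4-VP16 expression switched on by copper sulfate through the metallothionein promoter; potency is read from the fitted curve at half-maximal effect; nearly all actives have a fitted effect of over 50% in size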
DT40 TDP1 no CPT: qHTS for Inhibitors of human tyrosyl-DNA phosphodiesterase 1 (TDP1): qHTS in cells in absence of CPT; DT40 Tdp1-/- hTDP1 cells, no CPT, ATP luminescence, 48 h; Potency, µM (series often up to 46.2 µM), inactives show at the highest dose activity change, negative = growth inhibition, hits mostly inhibitors; 420,000 compounds, 15% hits; AID 686978, 2013; also: potency is read from the fitted curve at half-maximal effect; nearly all actives have a fitted effect of over 55% in size
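Seeded 400 DT40-hTDP1 cells/well (vehicle DMSO, no 20 nM CPT); pinned compounds; ≥48 hr at 37 °C; CellTiter-Glo luminescence as viability measure.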
ELG1 repair inh: qHTS screen for small molecules that inhibit ELG1-dependent DNA repair in human embryonic kidney (HEK293T) cells expressing luciferase-tagged ELG1 | HEK293T ELG1-luciferase reporter, luminescence, 16 h; DNA damage induced by 5-fluorouridine | Potency, µM (titrated, usually from 46.1 µM), for inactives: at the highest dose activity change, negative = inhibition, actives largely listed as inhibitors | 330,000 compounds, 2.3% hits | AID 504467, 2011; also: potency is read from the fitted curve at half-maximal effect; nearly all actives have a fitted effect of over 55% in size
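Quantitative HTS, concentration-response format. 2,000 cells/well co-treated with 5-fluorouridine and compound, 16 hr in 5% CO2 at 37 °C; ONE-Glo luminescence read after 30 min.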
RORg inh: qHTS for inhibitors of ROR gamma transcriptional activity; Nuclear receptor ROR-gamma (Mus musculus), P51450; Drosophila S2 Gal4-RORgamma UAS-luciferase reporter, 20 h; Potency, µM (highest dose often 53.6 µM), inactives show at the top dose activity change, negative = inhibition, usual class: inhibitors; 310,000 compounds, 5.4% hits; AID 2551, 2010; also: potency is read from the fitted curve at half-maximal effect; nearly all actives have a fitted effect of over 60% in size
Target sequence (P51450 whole entry, looked up, the tested form may be a part): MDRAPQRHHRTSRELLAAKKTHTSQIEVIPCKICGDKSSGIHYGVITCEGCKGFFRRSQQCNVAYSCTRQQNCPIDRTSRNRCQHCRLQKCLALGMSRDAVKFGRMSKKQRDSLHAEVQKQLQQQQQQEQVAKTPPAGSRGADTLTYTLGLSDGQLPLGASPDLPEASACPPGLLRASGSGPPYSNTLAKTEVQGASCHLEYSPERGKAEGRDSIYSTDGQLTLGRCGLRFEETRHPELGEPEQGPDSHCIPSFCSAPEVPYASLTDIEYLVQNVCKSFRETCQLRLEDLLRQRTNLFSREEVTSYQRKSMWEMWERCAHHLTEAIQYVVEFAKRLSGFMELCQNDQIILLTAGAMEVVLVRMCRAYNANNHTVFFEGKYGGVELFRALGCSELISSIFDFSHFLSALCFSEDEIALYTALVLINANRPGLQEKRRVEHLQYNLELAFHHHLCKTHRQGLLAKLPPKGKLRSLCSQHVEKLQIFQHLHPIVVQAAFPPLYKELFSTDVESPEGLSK
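In this cell-based reporter format, copper sulfate (700 uM final) drives Gal4–ROR gamma fusion expression from a metallothionein promoter in Drosophila Schneider cells; compounds preincubated 1 hr, reporter read after 20 hr at ambient temperature.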
IL1B secr inh: qHTS for Inhibitors of Inflammasome Signaling: IL-1-beta AlphaLISA Primary Screen; 360,000 compounds, 4.7% hits; THP-1 LPS/ATP IL-1B secretion, AlphaLISA, 16 h; active compounds read low; activity change, % at 57.5 µM; in the data active = activity change below about -50%; inconclusive = mostly about -30% to -49%
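Secreted IL-1B measured by AlphaLISA bead assay after 16 h compound exposure of THP-1 cells; compounds (final up to 57.5 uM) added 1 h before LPS (250 ng/mL) and ATP (1.25 mM) stimulation; lower signal means less secretion.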
Starred values were filed as active, the others as inactive. Unless noted, calls follow the shape of the dose curve; as a rule, active = well fitted curve in the direction sought with a large enough effect; inconclusive = small, poorly fitted or top-dose-only effect, or another doubt; inactive = no such curve, though single readings can be large; an effect the other way counts as inactive or inconclusive. % is scaled to controls: 0 for no effect and ±100 for the full control effect.

O=C1OCCC1N(C(=O)C1CC1)c1cccc(Cl)c1 (stereo not drawn) was read as Gal4-VP16 FLuc -3.8% and RORg inh -3.4%.
Screening CN1N=C(N)c2cn(C3OC(COP(=O)(O)O)C(O)C3O)c3ncnc1c23 (stereo not drawn) returned DT40 TDP1 CPT inconclusive, DT40 TDP1 no CPT -27.2% and IL1B secr inh 181.2.
`CCN1C[C@@H]2[C@@H]3C(=O)N(Cc4ccccc4)C(=O)[C@@H]3[C@](CC)(C(=O)OC)N2C1=NCc1ccccc1` gave DT40 TDP1 CPT 1.1%, DT40 TDP1 no CPT -17.3% and IL1B secr inh 6.7.
Screening CCCc1c(-c2cccc(Cl)c2)ncn1Cc1cccc(-c2ccccc2)c1 returned DT40 TDP1 CPT 20.6µM*, DT40 TDP1 no CPT 18.4µM* and IL1B secr inh -6.4.
For CCOC(=O)c1c(NC(=O)c2ccc(Cl)s2)sc(C)c1C the results were DT40 TDP1 CPT 5.8%, Gal4-VP16 FLuc -0.5%, DT40 TDP1 no CPT -0.7%, ELG1 repair inh -3.1%, RORg inh 2.0% and IL1B secr inh -11.2.
For COc1ccccc1OCCn1cc(/C=N/NC(N)=S)c2ccccc21 the results were DT40 TDP1 CPT inconclusive, Gal4-VP16 FLuc 2µM*, DT40 TDP1 no CPT 29.1µM*, ELG1 repair inh 18.3µM*, RORg inh 0.501µM* and IL1B secr inh -2.5.
COc1ccc2[nH]cc(/C=N/NS(=O)(=O)c3ccc(C)cc3)c2c1 was read as DT40 TDP1 CPT 14.6µM*, Gal4-VP16 FLuc inconclusive, DT40 TDP1 no CPT 13µM*, ELG1 repair inh -29.0%, RORg inh inconclusive and IL1B secr inh 15.5.
CC1CSc2ccccc2NC1=S (stereo not drawn) was read as DT40 TDP1 CPT -3.4%, Gal4-VP16 FLuc 7.94µM*, DT40 TDP1 no CPT -13.2%, ELG1 repair inh 0.6%, RORg inh 7.08µM* and IL1B secr inh 13.7.
`CCc1noc(C)c1C(=O)OCC(=O)Nc1nc(-c2ccc(F)c(F)c2)cs1` gave DT40 TDP1 CPT inconclusive, DT40 TDP1 no CPT 14.6µM*, ELG1 repair inh inconclusive and IL1B secr inh -79.8*.
For CCCC1(C(=O)OC)C=C2C(=C(c3ccccc3)C(=O)C2C)CN1 (stereo not drawn) the results were Gal4-VP16 FLuc -12.3% and RORg inh -3.4%.
For Cc1ccc(OCC(=O)OCc2cc(=O)n3nc(C4CCCCC4)sc3n2)cc1C the results were DT40 TDP1 CPT -21.1% and DT40 TDP1 no CPT 1.4%.
Screening CC(=O)NCCNC(=O)Cn1nnc(-c2ccccc2)c1COc1ccc2ccccc2c1 returned DT40 TDP1 CPT inconclusive, DT40 TDP1 no CPT inconclusive and IL1B secr inh 25.5.
Screening O=S(=O)(Cc1ccccc1)NC1c2ccccc2Oc2ccccc21 returned DT40 TDP1 CPT 14.6µM*, DT40 TDP1 no CPT 20.6µM* and IL1B secr inh -16.9.
For Cc1ccccc1C(=O)Nc1ccc2c(c1)CCCN2C(=O)c1cccs1 the results were DT40 TDP1 CPT 18.4µM*, Gal4-VP16 FLuc 1.3%, DT40 TDP1 no CPT inconclusive, ELG1 repair inh inconclusive, RORg inh inconclusive and IL1B secr inh inconclusive.
